Measured values taken from PMC4336329 (PLoS ONE, 2015).
Among all 310,000 compounds or so, about 2,200 (0.71%) showed an effect of 50% or more. Effects have a minus sign here. Many of the other results were omitted from the sample, so strong results are more common in it than they were.

The compounds below were run against human ether-à-go-go-related gene (hERG) potassium channel (human, UniProt Q12809) (assay: primary screen, population patch clamp on CHO cells stably expressing hERG; higher = less effect of the substance).
Description: Briefly, Chinese hamster ovary (CHO) cells stably expressing the hERG channel were dislodged from tissue culture flasks and dispensed into PPC plates. […] During the recording, background leak currents were estimated by a 100 ms step to -80 mV from an initial holding potential of -70 mV and subtracted from the subsequent current measurement. The campaign was conducted in two phases using slight differences in recording protocol. In the first phase, the initial voltage pulse used a 100 ms step to -30 mV from a holding potential of -70 mV, a 2 s conditioning step to +25 mV, and a 2 s test step to -30 mV. During the second phase of the screen, the potential during the conditioning step was raised to +45 mV. In both phases of the campaign, a secondary voltage pulse was applied using the same parameters as the second phase initial pulse. The initial and secondary pulses were applied in the absence of compound, and upon application of 1 μM and 10 μM test concentrations. Small molecule effects on hERG current density were quantified by […].

Sequence of human ether-à-go-go-related gene (hERG) potassium channel (Q12809 whole entry, looked up): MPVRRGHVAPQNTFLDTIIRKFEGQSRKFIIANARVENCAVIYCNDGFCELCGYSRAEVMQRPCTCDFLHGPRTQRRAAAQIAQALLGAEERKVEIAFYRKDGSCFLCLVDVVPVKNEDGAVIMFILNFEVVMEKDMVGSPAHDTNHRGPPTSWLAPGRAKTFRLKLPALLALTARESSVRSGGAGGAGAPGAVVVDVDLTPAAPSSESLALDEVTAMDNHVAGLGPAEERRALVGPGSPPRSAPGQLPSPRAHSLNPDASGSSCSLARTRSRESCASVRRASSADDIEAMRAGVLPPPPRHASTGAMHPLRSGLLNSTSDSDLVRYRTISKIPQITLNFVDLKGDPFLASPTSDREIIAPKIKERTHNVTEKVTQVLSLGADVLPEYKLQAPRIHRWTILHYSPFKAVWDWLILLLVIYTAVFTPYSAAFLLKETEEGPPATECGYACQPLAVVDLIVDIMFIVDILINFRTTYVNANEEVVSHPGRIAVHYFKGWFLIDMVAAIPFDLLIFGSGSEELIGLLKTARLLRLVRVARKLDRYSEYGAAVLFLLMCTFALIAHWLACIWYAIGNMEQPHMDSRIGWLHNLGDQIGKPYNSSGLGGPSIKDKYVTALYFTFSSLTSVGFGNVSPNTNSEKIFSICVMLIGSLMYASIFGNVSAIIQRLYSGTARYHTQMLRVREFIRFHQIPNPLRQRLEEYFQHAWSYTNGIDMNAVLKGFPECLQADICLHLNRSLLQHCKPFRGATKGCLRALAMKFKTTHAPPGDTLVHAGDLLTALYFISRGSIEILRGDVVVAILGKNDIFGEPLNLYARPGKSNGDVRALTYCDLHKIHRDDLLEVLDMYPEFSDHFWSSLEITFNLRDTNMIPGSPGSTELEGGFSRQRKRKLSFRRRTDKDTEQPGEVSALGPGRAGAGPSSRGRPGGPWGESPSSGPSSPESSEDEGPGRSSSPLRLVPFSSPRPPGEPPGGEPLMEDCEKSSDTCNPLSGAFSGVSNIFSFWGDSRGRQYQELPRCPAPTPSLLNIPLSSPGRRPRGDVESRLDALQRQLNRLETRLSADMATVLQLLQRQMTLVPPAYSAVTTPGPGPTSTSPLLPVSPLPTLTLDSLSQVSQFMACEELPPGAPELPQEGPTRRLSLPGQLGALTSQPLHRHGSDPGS

| SMILES | hERG current change (%, negative = inhibition) at 1uM [%] |
| --- | --- |
| O=c1c2ccccc2c(C=NCCO)c(O)n1-c1ccccc1 | 11 |
| CCOC(=O)C1(CC2CC2)CCN(Cc2cn[nH]c2-c2cccc(F)c2)CC1 | -57.6 |
| CCOC(=O)c1c(C2CC2)csc1NC(=O)CSCc1c(C)noc1C | 11.4 |
| CSC1=N/C(=C\c2ccccc2Cl)C(=O)N1N(C)C | 1.86 |
| Cc1cccc(-n2c(SCC(=O)N(C)C3CCS(=O)(=O)C3)nc3ccccc3c2=O)c1C (stereo not drawn) | 13.9 |
| Cc1c(=O)n(OCc2ccccc2)c2ccccc2[n+]1[O-] | 9.46 |
| CC[n+]1ccc(C(=O)NCc2ccccc2)cc1.[Cl-] | 12.3 |
| CCOc1ccc(Nc2ncnc3c2cnn3Cc2ccccc2)cc1 | 8.72 |
| COc1ccc(CN2CCCC(C(=O)c3ccc(Cl)cc3)C2)c(OC)c1 (stereo not drawn) | -53.6 |
| CCOc1ccc(NC(=O)CN2CCN(CC(=O)Nc3ccc(Cl)c(C(F)(F)F)c3)CC2)cc1 | -6.47 |
| COc1ccc(NC(=O)CSc2nc3c(sc4ccccc43)c(=O)n2CCCN2CCCC2)cc1 | -1.35 |
| O=C(Nc1c2c(nn1-c1ccc([N+](=O)[O-])cc1)CS(=O)(=O)C2)c1ccco1 | -24.1 |
| Brc1ccc(CSc2ccc3nnc(-c4ccccn4)n3n2)cc1 | -12.7 |
| Cc1nc2ccccc2c(=O)n1NC(=O)/C=C/c1ccccc1Cl | -51.1 |
| c1coc(-c2nnc(SCc3cn4ccccc4n3)o2)c1 | -2.53 |
| COC(=O)c1c(C)[nH]c(C(=O)C(C)OC(=O)C2CC2)c1C (stereo not drawn) | 10 |
| COc1cc(OC)cc(C(=O)N2CCN(C3CCCCC3)CC2)c1.O=C(O)C(=O)O | -2.01 |
| COc1ccccc1N1CCN(CCCOc2ccc(F)cc2)CC1 | -60.3 |
| O=C(/C=C/c1cccc([N+](=O)[O-])c1)N1CCN(C(=O)c2ccco2)CC1 | -53.4 |
| Cc1cc(N2C3CCC2CC(O)(c2ccc(F)cc2)C3)nc(-c2ccccc2)n1 (stereo not drawn) | 9 |
| O=C(O)COc1ccccc1 | 14.1 |
| Cc1cccc2nc(-c3ccco3)c(Nc3ccc4c(c3)OCO4)n12 | 5.48 |
| CO/N=C/C=C1/N(C)c2ccccc2C1(C)C | 12.5 |
| COC(=O)c1sc(S(=O)(=O)N2CCC(C(N)=O)CC2)c(C(=O)OC)c1C | -10.8 |
| O=C1N/C(=N/N=C/c2ccc(O)cc2)SC1Cc1ccccc1 (stereo not drawn) | -0.776 |
| CN1CCC(=O)N([C@H](CSc2ccc(Br)cc2)c2ccccc2)CC1 | -89.8 |
| CCc1ccc2c(CN(CC)Cc3nc4ccccc4c(=O)[nH]3)cc(=O)oc2c1 | -60.5 |

| SMILES | hERG current change (%, negative = inhibition) at 1uM [%] |
| --- | --- |
| CC(C)c1ccc(N(CC(=O)Nc2ccc(S(=O)(=O)N3CCOCC3)cc2)S(C)(=O)=O)cc1 | 21.3 |
| COc1ccc(CNC(=O)CSc2nnc(-c3cccnc3)n2N)cc1 | 7.27 |
| CC1CCCC(C)N1C(=O)COC(=O)CCC1CCCC1 (stereo not drawn) | 9.29 |
| CCC(=O)N1c2ccc(S(=O)(=O)N3CCN(C)CC3)cc2CC1C (stereo not drawn) | 4.4 |
| COCCOc1cnn(-c2cc(Oc3ccc(C)cc3)ncn2)c(=O)c1Cl | 7.88 |
| CN(C)CCCn1c(N)c(C#N)c2nc(C#N)c(C#N)nc21 | 11.4 |
| CN1CCN(CC(O)COc2ccc(OCC(O)CN3CCN(C)CC3)cc2)CC1 (stereo not drawn) | 10.2 |
| CC1CCN(CCc2nc3cc(NC(=O)COc4ccc([N+](=O)[O-])cc4)ccc3n2C)CC1 | -2.45 |
| COc1cccc(NC(=O)CSc2nc3c(sc4ccccc43)c(=O)n2CCCN2CCCC2)c1 | -3.14 |
| O=C(NCCCc1ccccc1)C1CCC(=O)N(CCc2ccc(Cl)cc2)C1 (stereo not drawn) | -62.2 |
| CCOC(=O)CCCCC(=O)c1[nH]c(=O)[nH]c1CSc1nnc2c3ccccc3n(C(C)C)c2n1 | -0.434 |
| CC(C)C[C@@H](CSc1ccc(Br)cc1)N1CCN(CCc2ccccc2)CCC1=O | -28.9 |
| CSCCC(NC(=O)COc1ccccc1)C(=O)NCCOc1ccc(C)cc1 (stereo not drawn) | 3.41 |
| O=C(NCc1ccccc1)C(=O)NCC1OCCN1C(=O)c1cccs1 (stereo not drawn) | -54.6 |
| COc1ccc2[nH]c(C(=O)O)c(CCNC(=O)/C=C/c3ccc(O)c(OC)c3)c2c1 | 13.1 |
| CCOC(=O)N1CCC(NC(=O)C2CCCN(Cc3nc(-c4cccc(C)c4)oc3C)C2)CC1 (stereo not drawn) | -24.2 |
| CCOC(=O)C1(Cc2cccc(OC)c2)CCN(Cc2ccccc2)CC1 | -7.08 |
| CCc1ccc(CN2CCC(Oc3ccc(C(=O)N4CCCC4)cc3)CC2)cc1 | -77.5 |
| COC(=O)C1=CN(Cc2ccccc2)C=C(C(=O)OC)C1c1ccc(O)c(OC)c1 | 17.4 |
| COc1cc(OC)c2nc(C)c3c(c2c1)N(c1ccc(O)cc1)CC3 | -57.2 |
| COc1ccc(CN2CCCC(C(=O)c3ccc(Cl)cc3)C2)c(O)c1 (stereo not drawn) | -21.3 |
| CC1=C(C(=O)Nc2ccccc2)C(c2coc3ccccc3c2=O)C2=C(CCCC2=O)N1 (stereo not drawn) | 10.3 |
| CCCCN(CC)Cc1c(C)[nH]c2c(ccc3ccccc32)c1=O | -49.6 |
| CCOc1cc(/C=N\NC(=O)C2C(=O)NCC2c2ccccc2)ccc1OC (stereo not drawn) | 10 |
| COc1ccc2c(c1)c(=O)c(C(=O)c1ccccc1)cn2Cc1ccccc1 | -21.1 |
| O=S(=O)(Nc1cc(F)ccc1F)c1cccc2nonc12 | -61 |
| Cc1nn(-c2ccccc2)c(Cl)c1/C=C(\CC(=O)O)c1nc2ccccc2s1 | 2.95 |
